This is part of a sample that, as a whole, favours compounds with a hit. Of some 79,000 tested, about 15% had one in any assay. Rule as the data show it: active = growth inhibition above about 70%; inactive = the rest.
Legend:
[1] = NCI Yeast Anticancer Drug Screen. Data for the rad50 strain (AID 155);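 also: 0% = growth of vehicle-only cultures of the same strain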; conditions: S. cerevisiae rad50 strain growth inhibition; at 50.0 µM; stronger effect = higher value
Summary of the method: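 Readout: growth inhibition relative to vehicle-treated cultures. Compound exposure was carried out in a genetically defined yeast strain deficient in DNA damage repair.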

[2] = NCI Yeast Anticancer Drug Screen. Data for the mec2-1 strain (AID 157); conditions: S. cerevisiae mec2-1 strain, at 50.0 µM, stronger effect = higher value
Summary of the method: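 Each compound was tested on mec2-1 yeast, a strain altered in DNA damage repair or cell cycle control. Growth inhibition is reported relative to vehicle.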

[3] = NCI Yeast Anticancer Drug Screen. Data for the sgs1 mgt1 strain (AID 161);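 also: 0% = growth of cultures given vehicle only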; conditions: S. cerevisiae sgs1 mgt1 strain, at 50.0 µM, stronger effect = higher value
Summary of the method: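 Read-out: growth inhibition vs vehicle controls. Cells: mutant yeast strain deficient in DNA damage repair.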

[4] = NCI Yeast Anticancer Drug Screen. Data for the cln2 rad14 strain (AID 165);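 also: 0% = growth equal to vehicle treated cultures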; conditions: S. cerevisiae cln2 rad14 strain, at 50.0 µM, stronger effect = higher value
Summary of the method: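 Test compounds were added to cln2 rad14 yeast cultures; inhibition of growth was then determined by comparison with vehicle treatment.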

[5] = NCI Yeast Anticancer Drug Screen. Data for the bub3 strain (AID 167); conditions: S. cerevisiae bub3 mutant strain, at 50.0 µM, stronger effect = higher value
Summary of the method: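 Readout: yeast growth inhibition, expressed relative to vehicle-only wells. The test organism is a mutant strain from a panel with lesions in DNA repair or checkpoint genes.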

[6] = NCI Yeast Anticancer Drug Screen. Data for the mlh1 rad18 strain (AID 175); conditions: S. cerevisiae mlh1 rad18 strain growth inhibition; at 50.0 µM; stronger effect = higher value
Summary of the method: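 Inhibition values reflect reduced growth of mutant yeast versus vehicle-treated controls following compound exposure; the mutations affect DNA damage repair.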

Measured: growth inhibition

CCCCCCCCC(=O)OCC(=O)c1ccc(-c2ccccc2)cc1
inactive: [1] 10.8% | [2] -15.3% | [3] 3.35% | [4] -7.85% | [5] 3.3% | [6] 3.65%

C=C(C(=C)N1N=NC2C3CCC(C3)C21)N1N=NC2C3CCC(C3)C21 (stereo unspecified)
inactive: [1] -5.9% | [2] -15.9% | [3] 10.3% | [4] 7.15% | [5] -4.75% | [6] -7.95%

Oc1ccc(Cn2c(-c3ccc(O)cc3)nc3ccccc32)cc1
inactive: [1] -6.95% | [2] -5% | [3] -10.1% | [4] 5.05% | [5] 1.4% | [6] -13.3%

CN(C)c1ccc(C=Nc2cc(Cl)ccc2O)cc1
inactive: [1] 38.9% | [2] 23.2% | [3] 37.4% | [4] -2.9% | [5] 66% | [6] 52.9%

O=S(=O)(c1ccccc1)c1ccc(O)cc1
inactive: [1] -20.8% | [2] -23.8% | [3] -16.9% | [4] -29.8% | [5] -8.35% | [6] -15.7%

CCn1c(=O)c(C#N)c2n(CC)c3ccccc3n2c1=O
inactive: [1] 39.5% | [2] 13.8% | [3] 19.4% | [4] 10.2% | [5] 20.9% | [6] 30%

CCCC(N)C(=O)NC(Cc1c[nH]c2ccccc12)C(=O)O (stereo unspecified)
inactive: [1] -23.9% | [2] -6.65% | [3] -12% | [4] -0.3% | [5] 0.9% | [6] 2.05%

CCCCc1ccc(Nc2nc(=S)c3[nH]cnc3[nH]2)cc1
inactive: [1] 26.9% | [2] 19.6% | [3] 32.2% | [4] 23.9% | [5] 35% | [6] 6.5%

N#Cc1ccc(CC(O)(c2ccccc2)c2ccccc2)cc1
inactive: [1] 4.6% | [2] -1.25% | [3] -1.3% | [4] -12.6% | [5] 3.25% | [6] -9.7%

Cc1ncc(-c2ccccc2)o1
inactive: [1] -20.2% | [2] -21.2% | [3] -1.75% | [4] -7% | [5] -19.9% | [6] -15.7%

COc1cc2c(cc1OC)C1Cc3ccc(OC)c(OC)c3C[N+]1([O-])CC2 (stereo unspecified)
inactive: [1] -24.9% | [2] -16.8% | [3] -6.95% | [4] 9.6% | [5] -15.6% | [6] -3.2%

CCCCCCCCCCCCc1c2ccccc2cc2ccccc12
inactive: [1] 3.55% | [2] -3.8% | [3] -4.7% | [4] -11.4% | [5] 25.1% | [6] 9.5%

CC(=O)NC(CCCCNC(=O)NCCCl)C(=O)NCc1ccccc1 (stereo unspecified)
inactive: [1] 3.3% | [2] -22.8% | [3] -2.85% | [4] 20.8% | [5] -12% | [6] -8.9%

CCCCSc1ccc2n(C)c(-c3ccc(/C=N\NC(=O)c4ccc(C(=O)N/N=C\c5ccc(-c6c[n+]7cc(SCCCC)ccc7n6C)cc5)cc4)cc3)c[n+]2c1
inactive: [1] -15.8% | [2] -14.7% | [3] -17.9% | [4] -8.45% | [5] -7.1% | [6] -1.65%

CCOC(=O)C1CC(C)c2[nH]c3ccccc3c21 (stereo unspecified)
inactive: [1] 2.2% | [2] 6.9% | [3] -5.15% | [4] -25% | [5] -12% | [6] -13%

C(CCN1CCOCC1)CN1CCOCC1
inactive: [1] -3.4% | [2] 4.5% | [3] 0.45% | [4] -4.1% | [5] -10.7% | [6] 1.15%

CN(CC#N)[C@H]1CCC[C@]1(O)C#C[Si](C)(C)c1ccccc1
inactive: [1] 9.15% | [2] -19.8% | [3] 19.1% | [4] 30.9% | [5] 9.05% | [6] 1.55%

CC(C)CCCC(C)C1CCC2C3CC=C4CCCCC4(C)C3CCC12C (stereo unspecified)
inactive: [1] -22.4% | [2] -4.25% | [3] -3.85% | [4] -5.45% | [5] -5.05% | [6] -23.6%

CCN(CC)CCN1CC(=O)N2Cc3ccccc3CN2C(=O)C1
inactive: [1] -0.7% | [2] -4.45% | [3] 0.6% | [4] 10.4% | [5] 4.45% | [6] 5.9%

CC1CCc2ccccc2N1C(=O)c1cccc([N+](=O)[O-])c1C(=O)O (stereo unspecified)
inactive: [1] -6.1% | [2] 2.7% | [3] 27.4% | [4] -11.6% | [5] 21.7% | [6] 5.5%

CCC1CN2CCc3cc(OC)c(OC)cc3C2CC12CO2 (stereo unspecified)
inactive: [1] -5.6% | [2] -21.3% | [3] 3.15% | [4] -2.5% | [5] 48.8% | [6] -36.1%
